Source: PMC4336329 (PLoS ONE, 2015)
The campaign covered roughly 310,000 compounds. About 14,000 (4.5%) showed an effect of 50% or more. Effects have a minus sign here. Many of the other results were omitted from the sample, so strong results are more common in it than they were.

Target: human ether-à-go-go-related gene (hERG) potassium channel (human, UniProt Q12809)
Assay: primary screen, population patch clamp on CHO cells stably expressing hERG; higher = less effect of the substance
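Note: peak tail current of the secondary pulse compared with the same well before compound.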

Chain of human ether-à-go-go-related gene (hERG) potassium channel (Q12809 whole entry, looked up): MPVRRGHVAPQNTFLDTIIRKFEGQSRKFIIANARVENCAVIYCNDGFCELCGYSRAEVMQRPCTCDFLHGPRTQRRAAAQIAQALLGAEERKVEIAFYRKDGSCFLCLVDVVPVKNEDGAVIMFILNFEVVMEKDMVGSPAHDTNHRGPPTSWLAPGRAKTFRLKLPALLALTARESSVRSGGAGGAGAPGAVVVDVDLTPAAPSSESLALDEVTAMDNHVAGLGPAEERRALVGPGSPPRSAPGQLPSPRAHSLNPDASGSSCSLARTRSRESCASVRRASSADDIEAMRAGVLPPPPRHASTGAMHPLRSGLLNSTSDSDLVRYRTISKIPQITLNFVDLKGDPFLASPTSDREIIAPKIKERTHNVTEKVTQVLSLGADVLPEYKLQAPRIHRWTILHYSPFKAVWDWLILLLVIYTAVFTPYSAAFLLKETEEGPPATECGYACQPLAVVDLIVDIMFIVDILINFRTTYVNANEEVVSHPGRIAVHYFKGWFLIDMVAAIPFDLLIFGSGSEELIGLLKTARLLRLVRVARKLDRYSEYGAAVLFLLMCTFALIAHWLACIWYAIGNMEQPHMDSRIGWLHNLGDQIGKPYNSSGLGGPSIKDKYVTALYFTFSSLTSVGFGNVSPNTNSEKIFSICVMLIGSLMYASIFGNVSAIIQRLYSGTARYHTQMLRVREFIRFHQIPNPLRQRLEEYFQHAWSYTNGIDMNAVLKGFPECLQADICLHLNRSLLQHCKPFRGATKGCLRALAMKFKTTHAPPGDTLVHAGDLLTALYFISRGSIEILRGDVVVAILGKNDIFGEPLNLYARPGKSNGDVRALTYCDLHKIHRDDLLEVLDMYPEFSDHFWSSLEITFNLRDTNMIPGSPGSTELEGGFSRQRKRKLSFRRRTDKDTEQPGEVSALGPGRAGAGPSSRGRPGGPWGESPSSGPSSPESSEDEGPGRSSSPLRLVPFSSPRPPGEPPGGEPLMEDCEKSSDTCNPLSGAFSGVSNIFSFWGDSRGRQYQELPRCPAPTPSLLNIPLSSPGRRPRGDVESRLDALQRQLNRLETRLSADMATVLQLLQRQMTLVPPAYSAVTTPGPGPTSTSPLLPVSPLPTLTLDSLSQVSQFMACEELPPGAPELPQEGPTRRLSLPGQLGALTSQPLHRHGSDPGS

Row | SMILES | hERG current change (%, negative = inhibition) at 10uM
1 | COc1ccccc1C(=O)Nc1c2c(nn1-c1ccc([N+](=O)[O-])cc1)CS(=O)(=O)C2 | 11.7%
2 | CN1CCN(c2ccc(NC(=O)c3ccc(C#N)cc3F)cc2Cl)CC1 | -53.7%
3 | CCN(CC(=O)N1CCN(C)CC1)S(=O)(=O)c1ccc(Cl)cc1 | -5.94%
4 | COc1ccc(C(=O)N/C(=C\c2cn(C)c3ccccc23)C(=O)N2CCN(C)CC2)cc1OC | -3.26%
5 | O=C(CC1Nc2ccccc2NC1=O)c1ccccc1 (centres unmarked) | -2.01%
6 | Nc1ccc(C(=O)OCC(=O)c2cccc([N+](=O)[O-])c2)cc1 | 39.8%
7 | NC(=O)c1ccccc1NC(=O)Nc1cccc(Cl)c1 | -8.62%
8 | COCCN(Cc1nc(-c2ccc(-c3ccccc3)cc2)oc1C)C(C)C | -71.4%
9 | CCOc1ccccc1/C=N/NC(=O)Cc1csc(Nc2cccc(C(F)(F)F)c2)n1 | 4.05%
10 | N/C(=N\OC(=O)/C=C/c1ccc(Br)cc1)c1ccccn1 | -6.37%
11 | CC1=C(C(=O)Nc2ccccc2)C(c2ccco2)C(C#N)=C(SCC(=O)Nc2cccc(C)c2C)N1 (centres unmarked) | 17.9%
12 | CCCCNCCOCCOc1ccc(C)cc1Br.O=C(O)C(=O)O | -32.1%
13 | O=C(CCN1CCN(c2ccc([N+](=O)[O-])cc2)CC1)c1ccc(Cl)cc1 | -72.4%
14 | O=c1c2ccccc2nc2c3ccccc3c(NCCN3CCOCC3)nn12 | -72.2%
15 | O=C(Nc1nccs1)c1nc[nH]c1C(=O)NCc1ccccc1 | 3.34%
16 | COc1cccc(Cl)c1NC(=O)N1CCN(c2ccnc3cc(Cl)ccc23)CC1 | -44.1%
17 | COCCN(C(=S)Nc1ccc(OC)c(Cl)c1)C1CCN(C(C)C)CC1 | -35.9%
18 | O=C(Nc1cc(Cl)cc(Cl)c1)N1CCN(C(=O)C2CCCO2)CC1 (centres unmarked) | -26.4%
19 | S=c1nc(NCCc2ccccc2Cl)c2ccccc2[nH]1 | 20%
20 | COc1ccc(C2c3ccc(O)cc3Oc3ncn(Cc4ccccc4)c(=N)c32)cc1OC (centres unmarked) | -51.7%
21 | Cc1ccc2cc(C#N)c(N3CCN(C(=O)c4cccs4)CC3)nc2c1 | -34.2%
22 | N#CCCN1CCN(C(=S)c2ccc(-c3ccc(Cl)cc3)o2)CC1 | -55.8%
23 | NC(=O)COC(=O)c1ccccc1OCc1ccccc1 | 18.3%
24 | CCCOc1ccc(C2=CSC3=NCCN23)cc1Cl | -67.8%

Row | SMILES | hERG current change (%, negative = inhibition) at 10uM
25 | N#Cc1ccc(COC(=O)c2cnc(Cl)c(Cl)c2)cc1 | 8.12%
26 | CC(C)(C)c1ccc(C(=O)NCC(=O)OCc2ccc([N+](=O)[O-])cc2)cc1 | -7.46%
27 | CCn1c(C)cc(C(=O)CSc2nnnn2C2CCCC2)c1C | -53.5%
28 | CCOC(=O)Nc1ccc2c(c1)N(C(=O)CCN1CCN(C)CC1)c1ccccc1S2.Cl | -15.2%
29 | COCCNC(=O)/C(C#N)=C/c1c(N2CCN(c3ccccc3)CC2)nc2ccccn2c1=O | -20.7%
30 | COc1ccc(OC)c(C(=O)c2coc3ccc(O)c(CN4CCOCC4)c23)c1 | -39.7%
31 | Cc1ccccc1N1CCN(C2CCCN(C(=O)CCN3CCCO3)C2)CC1 (centres unmarked) | -0.397%
32 | CCOc1ccc(C2c3cc(OC)c(OC)cc3CC(=O)N2c2ccccc2)cc1 (centres unmarked) | -26.5%
33 | O=C(N/N=C/c1ccc(O)c([N+](=O)[O-])c1)c1ccncc1 | -7.5%
34 | O=C(CN1C(=O)NC2(CCCc3ccccc32)C1=O)N1CCN(C(=O)c2ccco2)CC1 (centres unmarked) | -34.3%
35 | COc1ccc(S(=O)(=O)NCC2CCCN(C(=O)c3ccccc3)C2)cc1 (centres unmarked) | 8.3%
36 | COc1ccc(CCN(Cc2cc3cccc(C)c3[nH]c2=O)C(=O)NC2CCCCC2)cc1OC | -25%
37 | O=C(/C=C/c1ccco1)NC1CCCC1 | 17.4%
38 | O=[N+]([O-])CC(=Nc1ccc(F)cc1)N/N=C\c1oc(O)c2ccccc12 | -0.338%
39 | O=C1CN(C(=O)c2cc3ccccc3oc2=O)C(c2ccccc2)c2cc(F)ccc2N1 (centres unmarked) | -33.9%
40 | CCOC(=O)C1=C(OCc2ccc(Cl)cc2)C2C=C(C)C=CC2N=C1 (centres unmarked) | -69.1%
41 | COCCCNCCOCCOc1ccc(Cl)cc1Br.O=C(O)C(=O)O | -51.9%
42 | CCCNC(=O)C1(CC2CC(c3ccccc3)=NO2)CCN(C(=O)c2cc(OCC)c(OCC)c(OCC)c2)CC1 (centres unmarked) | -34.6%
43 | CCCn1nc(Oc2nc(NCC)nc(NC(C)C)n2)ccc1=O | 1.01%
44 | CCCCc1nc2ccccc2c(NC(=O)CN(CC)CC)c1CCC.O=C(O)C(=O)O | -26.8%
45 | CCOC(=O)C1=C(O)/C(=C/c2ccc(OCC(=O)Nc3ccc(C)cc3)cc2)N=C1C | 10.6%
46 | CCn1c(SCC(=O)Nc2ccccc2C)nnc1-c1ccccc1O | 1.99%
47 | CCCc1cc(N2CCN(C(=O)c3ccco3)CC2)n2c(nc3ccccc32)c1C#N | -56.1%
48 | CCc1nnc(NC(=O)CCC(=O)NC2CCCCCC2)s1 | 3.71%

Row | SMILES | hERG current change (%, negative = inhibition) at 10uM
49 | CCOc1ccc(C(=O)COC(=O)Cn2cnc3c2c(=O)n(C)c(=O)n3C)cc1 | -13.5%
50 | COc1cccc(C(=O)C2CCCN(Cc3ccc4nonc4c3)C2)c1 (centres unmarked) | -48.5%
51 | COc1cc(C)c(Br)cc1S(=O)(=O)N1CCCC1 | -22.1%
52 | COc1ccc(NC(=O)COC(=O)c2c3c(nc4ccccc24)CCCC3)cc1Cl | 9.73%
53 | O=C(c1cc(COc2ccc3ncccc3c2)on1)N1CCC[C@H]1CO | 4.88%
54 | COc1ccc(NC(=O)CN2CCCN(S(=O)(=O)c3ccc(F)cc3)CC2)cc1 | -36.5%
55 | CCN1CCN(c2c(Cl)cccc2NC(=O)c2ccc([N+](=O)[O-])cc2)CC1 | -72%
56 | COc1cccc(Cn2c(=O)c3[nH]cnc3n(-c3ccccc3C)c2=O)c1 | -1.8%
57 | COc1cccc(NC(=O)[C@H](Cc2ccccc2)NC(=O)[C@@H]2Cc3ccccc3CN2)c1 | -2.99%
58 | Cc1ccc2sc(N(CCCN(C)C)C(=O)CCS(=O)(=O)c3ccccc3)nc2c1C | -6.04%
59 | COc1ccccc1OCC(=O)NCCS(=O)(=O)N1CCN(c2ccc(F)cc2)CC1 | -60.8%
60 | O=C(Nc1cccc([N+](=O)[O-])c1)C1CC(=O)N(Cc2ccccc2)C1 (centres unmarked) | -53.2%
61 | COC(=O)c1c(NC(=O)COC(=O)C2CCC2)sc(C)c1C | -13.4%
62 | Cc1nnc(NCCc2ccccc2)c2ccccc12 | -18.1%
63 | CCOC(=O)CSc1ccc2nnc(-c3ccncc3)n2n1 | -31.4%
64 | Cc1ccc(C)c(N2CCN(C(=O)c3ccc4nc(-c5ccco5)c(-c5ccco5)nc4c3)CC2)c1 | 21.1%
65 | CC(C)(C)CC(C)(C)NC(=O)c1ccc2snnc2c1 | -13.6%
66 | CN(Cc1cccnc1)C(=O)Cc1ccc(NS(=O)(=O)c2cccc(C(F)(F)F)c2)cc1 | -57.6%
67 | Cc1cc(C(=O)NCCCN2CCN(c3cc(Cl)ccc3C)CC2)n(-c2ccccc2)n1 | -89.2%
68 | CSc1ccc(/C=C(/NC(=O)c2ccccc2)C(=O)NCCCn2ccnc2)cc1 | -60.8%
69 | COCCCN=Cc1c(C)[nH]n(-c2ccc(Br)c(C)c2)c1=O | -9.32%
70 | COc1cccc(-n2c(CN3CCN(C)CC3)nc3ccc([N+](=O)[O-])cc3c2=O)c1 | -33.1%
71 | COCCCNCC#CCOc1ccc(OC)cc1.O=C(O)C(=O)O | 0.922%
72 | CCOC(=O)C1CSC(CC(=O)Nc2ccc(OC(F)(F)F)cc2)C(=O)N1 (centres unmarked) | -56.3%

Row | SMILES | hERG current change (%, negative = inhibition) at 10uM
73 | COc1ccccc1N1CCN(Cc2nc(N)nc(Nc3ccc(C)c(Cl)c3)n2)CC1 | -75.5%
74 | Cc1cc(OCc2cc(C(=O)N(C)C3CCOCC3)no2)cc(C)c1Cl | -13.5%
75 | CC1Oc2ccccc2N(CC(=O)N(Cc2ccccc2)Cc2ccccn2)C1=O (centres unmarked) | 0.288%
76 | Cc1cccc(-n2c(C)cc(/C=N\NC(=O)c3ccco3)c2C)c1 | -12.8%
77 | CCN(CC)CCNC(=O)c1ccc(Cl)c(S(=O)(=O)N2CCCCCC2)c1.Cl | -67.4%
78 | O=S(=O)(Cc1cc(-c2ccc(Cl)cc2)no1)c1ccccc1 | 0.608%
79 | CC(=O)OCc1nc2ccccc2s1 | 12%
80 | COc1cccc(CNS(=O)(=O)c2c(C(=O)N3CCCCC3)c(C)n(C)c2C)c1 | 9.63%
81 | CCS(=O)(=O)N1Cc2ccccc2CC1C(=O)Nc1cccc(C)c1 (centres unmarked) | -4.95%
82 | COc1ccc(CNC(=O)c2cc(-c3ccccc3O)n[nH]2)cc1 | 5.51%
83 | Cc1ccc(-n2cc(-c3ccccc3)c3c(=O)[nH]cnc32)cc1 | 8.89%
84 | CCn1c(/C=C/N(C)c2ccccc2)[n+](CC)c2ccc(Cl)cc21.[I-] | -16%
85 | CCOc1ncccc1C(=O)OCc1ccc(Cl)cc1 | -20%
86 | O=C(CSc1nc2cc(Cl)ccc2s1)c1ccco1 | 2.2%
87 | O=C(c1cc2sccc2n1Cc1ccccc1)N1CCN(c2nc3ccccc3s2)CC1 | -17%
88 | Cc1[nH]c2ccccc2c1C(=O)COC(=O)c1ccc[n+]([O-])c1 | 0.499%
89 | COc1ccc(CCNC(=O)CN(c2ccccc2)S(C)(=O)=O)cc1OC | -8.06%
90 | O=C(c1ccc([N+](=O)[O-])cc1)N1CCSC1c1ccc(Cl)cc1 (centres unmarked) | -76.9%
91 | COC(=O)c1ccc(C(=O)OC)c(NC(=O)CS(=O)(=O)Cc2ccccc2)c1 | -53.2%
92 | CCCS(=O)(=O)N1CCCC(C(=O)N2CCC(Cc3ccccc3)CC2)C1 (centres unmarked) | -19.9%
93 | Cc1oc(-c2cc(F)ccc2F)nc1CN1CCN(C)C(=O)[C@@H]1C | 8.32%
94 | Cc1ccc(C2Nc3cccc4cccc(c34)N2)s1 | -4.53%
95 | COc1ccc2[nH]c3c(c2c1)CCNC3C.Cl (centres unmarked) | 14.7%
